This passage reports growth inhibition results from PubChem BioAssay (NCI).

The structures appear in SMILES notation. Compounds without any hit were thinned out: in the full panel of roughly 79,000, 15% have a hit. A number with no mark means an inactive call. The source made the active and inactive calls. Cut-off read from the data, not from the text of the source: active = growth inhibition above about 70%; inactive = the rest.

One experiment can be described thus: NCI Yeast Anticancer Drug Screen. Data for the sgs1 mgt1 strain (AID 161).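 Note: 0% = growth of cultures given vehicle only.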 The conditions noted are these: S. cerevisiae sgs1 mgt1 strain, at 50.0 µM, hits give high values. Put shortly: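 Test agents were incubated with a DNA-repair-mutant yeast strain. Growth was then read and compared against vehicle-treated controls.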
For `N#C/C(=C\c1ccco1)C(=O)Nc1ccc(Br)cc1`, the growth inhibition is 1.65%.
The same measure, in the same setting: the value for `O=[N+]([O-])c1ccc(SCN(CSc2ccc([N+](=O)[O-])cc2)Cc2ccccc2)cc1` was -1.2%; that for `CN(C)CCC(O)(c1ccccc1)C(O)(CCN(C)C)c1ccccc1` (stereo not given) was -8.45%.
The same measure, in the same setting: with `CCCCCCCCOC(=O)c1cc([N+](=O)[O-])c(Sc2ncnc3nc[nH]c23)c([N+](=O)[O-])c1` the figure was 25.9%; with `CC(=O)NC(Cc1ccc(C)cc1)C(=O)O` (stereo not given), 20.1%.
For `Nc1cccc(SC2CC(=O)N(c3ccc4c(c3)OCO4)C2=O)c1` (stereo not given), the growth inhibition is 91.5% (active).
The same measure, in the same setting: the value for `N#Cc1c2c(n3c1[nH]c(=O)c1ccccc13)CCCC2` was 23.9%; that for `Cc1nc2c(=O)n3c4c(cccc4c2o1)CCC3` was 21.6%.
For the compound `O=C1c2cc(Cl)ccc2-n2c(noc2=O)C2CSCN12` (stereo not given), the growth inhibition was -21%.
On the same count and under the same terms, with `O=C1CC2[C@@H](N3CCCC3)CCC(N1Cc1ccccc1)C2(O)O` (stereo not given in full) the figure was 1.2%; with `CC(=O)OCCCC(=O)Nc1cc([N+](=O)[O-])ccc1OCc1ccccc1`, 3.45%.
Consider `Cc1ccc(NC(=O)C(=O)C(C(=O)c2ccc3ccccc3c2)C2OC(=O)c3ccccc32)c(C)c1` (stereo not given), for which the growth inhibition was 32.9%.
On the same count and under the same terms, the value for `[O-][n+]1c2ccccc2[n+]([O-])c2cc(O)ccc21` was 12.7%; that for `Cc1cccc(NC(=O)c2ccc(Cl)cc2Cl)n1` (tested in a mixture with another compound) was 3.45%.
Same read-out and setting: the value for `COC(=O)c1cc([O-])c2sc(C)c(C)[n+]2n1` was 25.7%; that for `COc1nc(NC2OCC(O)C(O)C2O)c(Br)c(=O)n1C` (stereo not given) was 14.2%.
Turning to `C=CCN1C(=O)c2ccccc2S1(=O)=O`, the growth inhibition is -5.95%.
The same measure, in the same setting: the value for `CCOC(=O)NCc1ccccc1` was 10.3%; that for `CCOc1cc(/C=C2\N=C(c3ccccc3)OC2=O)ccc1O` was 2.6%.
On the same count and under the same terms, with `c1ccc(C2=NOC3C4CCC(C4)C23)cc1` (stereo not given) the figure was -28.4%; with `OCC1C=Cc2ccccc21` (stereo not given), -0.6%.
Same read-out and setting: the value for `CCCCCCCCCCNC(=O)C(OC(C)=O)C(OC(C)=O)C(OC(C)=O)C(COC(C)=O)OC(C)=O` (stereo not given) was 19.3%; that for `NC1=NC(c2ccccc2)C2=C(N1)C(=O)N(Cc1ccccc1)C2` (stereo not given) was -0.8%; that for `O=C(O)c1cccc(Cl)c1-c1c(Cl)cccc1C(=O)O` was 17.8%.
Regarding `N#C/C(=C/N1CCNC1=S)C(N)=O`, the growth inhibition was 9.5%.
The same measure, in the same setting: the value for `N#CC1=CNc2ccccc2N=C1N` was 28.4%; that for `CCCCC(O)(CCCC)C(C)(C)C` was 0.6%.
The same measure, in the same setting: the value for `O=C1C(Cl)N(c2ccccc2[N+](=O)[O-])C1c1c[nH]c2ccccc12` (stereo not given) was 3.65%; that for `COc1ccc2cc(C(=O)CCC(=O)O)ccc2c1` was -16.4%; that for `O=Cc1cccc2c([N+](=O)[O-])cccc12` was 32.6%.
Still for that read-out and setting: the value for `Nc1cc(S(=O)(=O)O)cc2cccc(S(=O)(=O)O)c12` was 0.35%; that for `O=C(CCCCC(=O)NC1c2ccccc2Oc2ccccc21)NC1c2ccccc2Oc2ccccc21` was 31%.
In the case of `NCC1CCC(C(=O)O)CC1` (stereo not given), the growth inhibition was -10%.
Still for that read-out and setting: the value for `COC(C)C(NC=O)C(=O)O` (stereo not given) was 7.45%.
The same measure, in the same setting: with `C/C(O)=C(\N=Nc1ccccc1)C(N)=O` the figure was 5.9%.
Still for that read-out and setting: with `Cc1cc2c(cc1C)OC(=O)CC2` the figure was -1.2%.
As to `CNCCS(=O)(=O)O`, the growth inhibition is 1.7%.
The same measure, in the same setting: with `Cc1c(-c2ccccc2)c2ccccc2c2ccccc12` the figure was -4.25%.
Still for that read-out and setting: with `COc1cccc(CCN(CCOC(N)=O)CCOC(N)=O)c1OC` the figure was 2.9%; with `COc1cc(C)c2cccc(C)c2n1`, -0.4%.

The nature of a further experiment: NCI Yeast Anticancer Drug Screen. Data for the cln2 rad14 strain (AID 165).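 Note: 0% = growth equal to vehicle treated cultures.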 Conditions: S. cerevisiae cln2 rad14 strain, at 50.0 µM, hits give high values. The procedure, abridged:
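Compounds are applied to the cln2 rad14 yeast strain, and growth is then compared with that of vehicle-treated cultures to give inhibition.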
On to `N#C/C(=C\c1ccco1)C(=O)Nc1ccc(Br)cc1`, for which the growth inhibition was -35.8%.
Take `O=[N+]([O-])c1ccc(SCN(CSc2ccc([N+](=O)[O-])cc2)Cc2ccccc2)cc1`: the growth inhibition was -17.4%.
Same read-out and setting: the value for `CN(C)CCC(O)(c1ccccc1)C(O)(CCN(C)C)c1ccccc1` (stereo not given) was -8.85%.
Still for that read-out and setting: with `CCCCCCCCOC(=O)c1cc([N+](=O)[O-])c(Sc2ncnc3nc[nH]c23)c([N+](=O)[O-])c1` the figure was 11.8%; with `CC(=O)NC(Cc1ccc(C)cc1)C(=O)O` (stereo not given), -3.5%; with `Nc1cccc(SC2CC(=O)N(c3ccc4c(c3)OCO4)C2=O)c1` (stereo not given), 79.2% (active).
`N#Cc1c2c(n3c1[nH]c(=O)c1ccccc13)CCCC2`: the growth inhibition was 11.9%.
Consider `Cc1nc2c(=O)n3c4c(cccc4c2o1)CCC3`, for which the growth inhibition was 14.5%.
On the same count and under the same terms, with `O=C1c2cc(Cl)ccc2-n2c(noc2=O)C2CSCN12` (stereo not given) the figure was 8.85%; with `O=C1CC2[C@@H](N3CCCC3)CCC(N1Cc1ccccc1)C2(O)O` (stereo not given in full), -4.05%.
On to `CC(=O)OCCCC(=O)Nc1cc([N+](=O)[O-])ccc1OCc1ccccc1`, for which the growth inhibition is -6.35%.
The same measure, in the same setting: with `Cc1ccc(NC(=O)C(=O)C(C(=O)c2ccc3ccccc3c2)C2OC(=O)c3ccccc32)c(C)c1` (stereo not given) the figure was 11.2%; with `[O-][n+]1c2ccccc2[n+]([O-])c2cc(O)ccc21`, -1.3%; with `Cc1cccc(NC(=O)c2ccc(Cl)cc2Cl)n1` (tested in a mixture with another compound), -25.6%.
Take `COC(=O)c1cc([O-])c2sc(C)c(C)[n+]2n1`: the growth inhibition was 35.6%.
On the same count and under the same terms, with `COc1nc(NC2OCC(O)C(O)C2O)c(Br)c(=O)n1C` (stereo not given) the figure was 11.8%.
The same measure, in the same setting: with `C=CCN1C(=O)c2ccccc2S1(=O)=O` the figure was -27.8%; with `CCOC(=O)NCc1ccccc1`, 2.6%.
Still for that read-out and setting: with `CCOc1cc(/C=C2\N=C(c3ccccc3)OC2=O)ccc1O` the figure was -50.8%.
In the case of `c1ccc(C2=NOC3C4CCC(C4)C23)cc1` (stereo not given), the growth inhibition is -21%.
`OCC1C=Cc2ccccc21` (stereo not given): the growth inhibition is 2.15%.
`CCCCCCCCCCNC(=O)C(OC(C)=O)C(OC(C)=O)C(OC(C)=O)C(COC(C)=O)OC(C)=O` (stereo not given): the growth inhibition is 32.1%.
`NC1=NC(c2ccccc2)C2=C(N1)C(=O)N(Cc1ccccc1)C2` (stereo not given): the growth inhibition was -18.9%.
Same read-out and setting: the value for `O=C(O)c1cccc(Cl)c1-c1c(Cl)cccc1C(=O)O` was 11.8%; that for `N#C/C(=C/N1CCNC1=S)C(N)=O` was 23.9%; that for `N#CC1=CNc2ccccc2N=C1N` was 8.55%.
As to `CCCCC(O)(CCCC)C(C)(C)C`, the growth inhibition is -30.9%.
Same read-out and setting: the value for `O=C1C(Cl)N(c2ccccc2[N+](=O)[O-])C1c1c[nH]c2ccccc12` (stereo not given) was -19.9%.
In the case of `COc1ccc2cc(C(=O)CCC(=O)O)ccc2c1`, the growth inhibition is -21.3%.
The same measure, in the same setting: the value for `O=Cc1cccc2c([N+](=O)[O-])cccc12` was 6.95%.
On the same count and under the same terms, the value for `Nc1cc(S(=O)(=O)O)cc2cccc(S(=O)(=O)O)c12` was -20.6%; that for `O=C(CCCCC(=O)NC1c2ccccc2Oc2ccccc21)NC1c2ccccc2Oc2ccccc21` was 32%.
Same read-out and setting: the value for `NCC1CCC(C(=O)O)CC1` (stereo not given) was -20.9%; that for `COC(C)C(NC=O)C(=O)O` (stereo not given) was 8.65%; that for `C/C(O)=C(\N=Nc1ccccc1)C(N)=O` was -28.9%.
For `Cc1cc2c(cc1C)OC(=O)CC2`, the growth inhibition is -11.9%.
The same measure, in the same setting: with `CNCCS(=O)(=O)O` the figure was -6.3%.
Still for that read-out and setting: the value for `Cc1c(-c2ccccc2)c2ccccc2c2ccccc12` was 0.1%.
On to `COc1cccc(CCN(CCOC(N)=O)CCOC(N)=O)c1OC`, for which the growth inhibition is -7.35%.
On the same count and under the same terms, with `COc1cc(C)c2cccc(C)c2n1` the figure was -32.2%.
